HEK293 tox – cytotoxicity counter-screen for GLP-1 receptor inverse agonists. 410,000 tested, 0.13% active. HEK293 cAMP-luciferase reporter cells, luminescence, 24 h. AID 624418. Potency, µM (doses to about 38.3 µM), without a hit: at the highest dose activity change, negative = inhibition, hits mostly inhibitors;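 note: loss of luciferase light is scored as toxicity; potency is the fitted concentration of half-maximal effect; % is set by controls: 0 for no effect and ±100 for the full control effect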
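MLSMR compounds, 24 hr on cells at 37 deg C/5% CO2; luminescence after luciferase reagent (12 min RT). Inhibition counted as the undesired cytotoxic outcome.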
GLP-1R agonist – GLP-1 receptor (human) agonism. P43220. HEK293 GLP-1R CRE-luciferase, luminescence, 4-6 h; cells express a hypersensitive GLP-1R form. Potency, µM (titrated, usually from 45.6 µM), for inactives: at the top dose activation, usual class: activators. 380,000 tested, 0.007% active; note: potency is the fitted concentration of half-maximal effect; % of control where 0% means no effect
Target sequence (P43220 whole entry, looked up): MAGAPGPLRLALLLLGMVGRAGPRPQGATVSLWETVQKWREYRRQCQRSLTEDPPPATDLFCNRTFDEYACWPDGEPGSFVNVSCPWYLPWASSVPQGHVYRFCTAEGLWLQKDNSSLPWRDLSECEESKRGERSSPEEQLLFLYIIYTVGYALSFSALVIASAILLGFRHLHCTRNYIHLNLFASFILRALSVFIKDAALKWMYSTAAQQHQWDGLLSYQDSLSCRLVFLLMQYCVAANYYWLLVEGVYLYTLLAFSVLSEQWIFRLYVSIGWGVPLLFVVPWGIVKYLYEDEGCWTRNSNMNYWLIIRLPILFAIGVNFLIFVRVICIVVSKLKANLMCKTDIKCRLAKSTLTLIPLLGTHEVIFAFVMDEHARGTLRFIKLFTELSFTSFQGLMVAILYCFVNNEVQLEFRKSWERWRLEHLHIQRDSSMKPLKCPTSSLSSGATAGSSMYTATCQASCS
GLP1R inv ag – acts as inverse agonist at human GLP-1 receptor. HEK293 GLP-1R CRE-luciferase, luminescence, 24 h; GLP-1R form is constitutively active. Potency, µM (top dose mostly 38.3 µM), without a hit: at the highest dose activity change, negative = inhibition, actives largely listed as inhibitors. 410,000 tested, 1.6% active; note: potency is the fitted concentration of half-maximal effect; % is set by controls: 0 for no effect and ±100 for the full control effect; nearly all actives have a fitted effect of over 55% in size
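Inverse agonists were sought by their lowering of basal cAMP reporter luciferase output in HEK293 cells stably carrying constitutively active human GLP-1R, after 24 h compound treatment.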
ClpP mod – qHTS Assay for Activators of ClpP | purified B. subtilis ClpP, FRET peptide cleavage, 20 min | Potency, µM (top dose mostly 57.5 µM), without a hit: at the highest dose activity change, negative = active | 340,000 tested, 1.9% active | AID 651965, 2013; active = well fitted falling curve with a large enough effect; inconclusive = small, poorly fitted or top-dose-only effect; inactive = no such curve, though single readings can be large or run the other way; note: potency is the fitted concentration of half-maximal effect; the source files actives as falling curves though it sought activators and does not explain the sign; nearly all actives have a fitted effect of over 65% in size
Target sequence (P80244 whole entry, looked up): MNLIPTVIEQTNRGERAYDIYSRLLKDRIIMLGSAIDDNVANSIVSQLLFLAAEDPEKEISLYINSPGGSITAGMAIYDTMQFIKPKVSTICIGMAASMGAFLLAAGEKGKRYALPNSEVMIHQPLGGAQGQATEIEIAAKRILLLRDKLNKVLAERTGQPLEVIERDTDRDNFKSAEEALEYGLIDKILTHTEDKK
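Buffer: 100 mM Tris/HCl pH8, 100 mM KCl, 0.05% low protease BSA, 2.5% glycerol, 0.01% Tween-20. ClpP 10 microg/mL final; 20 min RT; delta FRET normalized to ADEP and DMSO controls.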
LDHA inh – LDHA (human) enzyme inhibition; P00338; purified LDHA, NADH/diaphorase-resazurin fluorescence; active compounds read low; activity change, % (values are at about 110 or 230 µM); 480,000 tested, 0.15% active; AID 1347041; in the data active = activity change below about -30%; inconclusive = mostly about -25% to -30%;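 note: plate controls were DMSO wells for no effect and wells without enzyme for full effect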
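Enzyme activity of human lactate dehydrogenase 5 (2 nM; 0.06 mM NADH, 0.2 mM pyruvate, 5 min, RT) is measured via a resazurin/diaphorase fluorescence readout of residual NADH.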
p53 reactivator – restores transcriptional activity of mutant p53 | H1299 p53-A138V BP100-luciferase reporter, luminescence, 24 h | Potency, µM (series often up to 92.2 µM), for inactives: top-dose activity change, positive = activation, usual class: activators | 320,000 tested, 0.063% active | AID 504706; note: potency is the fitted concentration of half-maximal effect; % of control where 0% means no effect; nearly all actives have a fitted effect of over 45% in size
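p53-null H1299 cells stably carrying temperature-sensitive p53-A138V and a BP100-luciferase reporter were pinned with compounds (4-point, 1:5 series) and held 24 hrs at 37 deg C. Luminescence was read 10 min after detection reagent.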
Numbers without * were called inactive; ? = inconclusive; nt = not tested or not shown; [ ] = dose if it differs, or a comment. In the library only some 2.9% were active in any assay of this set; here they are far more common. Unless noted, calls come from the whole dose curve; as a rule, active = well fitted curve in the direction sought with a large enough effect; inconclusive = small, poorly fitted or top-dose-only effect, or another doubt; inactive = no such curve, though single readings can be large; an effect the other way counts as inactive or inconclusive.

SMILES	HEK293 tox	GLP-1R agonist	GLP1R inv ag	ClpP mod	LDHA inh	p53 reactivator
Cc1ccc(S(=O)(=O)N(C)C)cc1NC(=S)NC(=O)C12CC3CC(CC(C3)C1)C2	0%	-1%	?	2%	3	2%
CC(NCC(=O)NC(=O)NC1CCCC1)c1ccc(Cl)cc1Cl (centres undefined)	-7%	8%	10µM*	-4%	0	0%
Cc1[nH]c2ccccc2c1CC(=O)NCc1ccco1	nt	nt	nt	nt	-5	nt
CC(=O)CSc1nc(-c2ccccc2)c(-c2ccccc2)o1	1%	7%	?	28µM*	0	-4%
CCc1c(C2(O)CCCCC2)[nH]c2c(C(=O)OC)cc(Cl)cc12	-8%	-3%	?	-30%	2	nt
COc1ccc(-c2nc(CSCC(=O)NCCC(C)C)c(C)o2)cc1OC	5%	nt	3%	28µM*	-3	nt
C=CCn1c(C)cc(-c2csc(NC(=O)C3=COCCO3)n2)c1C	7%	-12%	11%	-2%	-1	16%
O=C(CSc1nc2scc(-c3ccccc3)c2c(=O)[nH]1)Nc1ccccc1	-14%	-24%	?	3%	-7	-25%
CC(C)COc1ccc(C(=O)Nc2ccc(O)c(-c3nc4ccccc4o3)c2)cc1	nt	nt	nt	nt	5	nt
CCN1CCN(c2cc(C)c3cc(NC(=S)N4CCN(c5ccccc5)CC4)ccc3n2)CC1	20%	8%	1.3µM*	nt	-4	0%
Cc1ccc2nc3sc(C(=O)Nc4c(C)[nH]c(=O)[nH]c4=O)c(N)c3cc2c1	3%	17%	17%	-10%	0	28%
Cc1ccc(S(=O)(=O)N2CCC(CN3C(=O)c4cccc5cccc(c45)C3=O)CC2)cc1	-3%	1%	2%	25µM*	0	-4%
COc1nc(NCCN2CCOCC2)nc(Nc2ccc([N+](=O)[O-])cc2)n1	23%	5%	0%	-2%	4	1%
COc1ccc(-c2csc(N(Cc3ccco3)C(=O)c3cccs3)n2)cc1	18%	-6%	?	-15%	-5	2%
CCC(=O)N1CCN(c2ccc(NC(=O)c3ccc4ccccc4c3)cc2)CC1	6%	9%	2%	nt	-1	-9%
COc1ccc(Oc2c(C=O)c3ccccc3n2C)cc1	-16%	-4%	10µM*	-1%	-2	3%
CC(C)(C)c1nn2cnnc2n(/N=C/c2ccc(O)cc2)c1=O	0%[1.53 µM]	13%	8%	7.1µM*	-1	-1%
Cc1ccccc1CN1CCN(S(C)(=O)=O)CC1	6%	1%	5%	0%	-13	-7%
O=c1[nH]c2c(s1)C(c1ccccc1)C1C3CCC(C3)C1S2 (centres undefined)	41%	0%	6.3µM*	-9%	-8	4%
COc1ccc(C2Nc3ccccc3C(=O)N2Cc2ccco2)cc1COc1ccc(N)cc1 (centres undefined)	nt	nt	nt	nt	9	nt
CCCNC(=S)N1CCN(C)CC1	5%	-14%	-4%	7.1µM*	-17	-4%
CCOC(=O)N1CCN(C(=O)c2ccc(CS(=O)c3ccccc3)o2)CC1 (centres undefined)	3%	-2%	7%	0%	0	7%
Cc1cccc(CSC(Nc2ccc(F)cc2)=C(C#N)C#N)c1	?	-5%	?	3%	1	-3%
O=C(C=C(C(=O)c1ccccc1)c1ccccc1)c1ccccc1	-3%	13%	8.9µM*	nt	-2	nt
O=C(COc1ccc2ccc(=O)oc2c1)Nc1cccc(S(=O)(=O)N2CCCCC2)c1	-16%	1%	-1%	35µM*	-24	-5%
SMILES	HEK293 tox	GLP-1R agonist	GLP1R inv ag	ClpP mod	LDHA inh	p53 reactivator
CN(/N=C/c1ccc2c(c1)OCO2)c1ccccc1	-10%	-3%	6%	0%	1	10µM*
N#Cc1cnn2cc(-c3ncc(C(F)(F)F)cc3Cl)cnc12	8%	5%	1%	28µM*	-14	1%
COC(=O)c1ccc(/C=N/NC(=O)C2CC2)cc1	nt	nt	nt	nt	4	nt
C/C(=N\NC(=S)Nc1c(C)cccc1C)c1cc2ccccc2o1	0%	3%	?	4%	2	?
Cc1ccc(O)c(CNc2nc3ccccc3n2C(C)C)c1	3%	0%	?	4%	-2	?
Cc1cc(C)nc(OC(C(=O)O)C(OCCc2ccccc2)(c2ccc(F)cc2)c2ccc(F)cc2)n1 (centres undefined)	-32%	-6%	10µM*	-1%	0	-40%
CC(C)COc1ccc(C(=O)Nc2ccc(N3CCN(S(C)(=O)=O)CC3)cc2)cc1	nt	nt	nt	nt	-35*	nt
O=C(NCC(c1ccco1)N1CCc2ccccc2C1)c1ccc(Cl)cc1 (centres undefined)	6%	-9%	?	-1%	-10	-2%
CCC(=O)N1CCc2cc(S(=O)(=O)NC(C(=O)N3CCN(c4ccc(F)cc4)CC3)C(C)C)ccc21 (centres undefined)	0%	-3%	5%	1%	1	5%
CN1C(=O)c2cccc3c(Cl)ccc(c23)C1=O	48%	-2%	13%	16µM*	-1	-2%
O=C1/C(=C/c2ccccc2)SC(=S)N1CCCC(=O)N1CCCCC1CCO (centres undefined)	0%	-3%	5µM*	-2%	-4	10%
O=c1[nH][nH]c2c1[C@H](c1ccc(F)cc1)O[C@H](C1CCCCC1)C2	4%	0%	2.8µM*	1%	2	nt
C=CCNC(=S)Nc1cc(C)ccn1	?	6%	10µM*	nt	-2	13%
CCCN(C(=O)c1cc(S(=O)(=O)N2CCCCC2)ccc1Cl)C1CCS(=O)(=O)C1 (centres undefined)	0%	-3%	9%	-4%	0	-1%
Cc1cc(-c2cc(-c3ccc(Cl)cc3)on2)nc(NCC2CC2)n1	-26%	0%	5%	14µM*	-4	2%
OC[C@@H](O)[C@H](O)C(/C=N/Nc1ccccc1)=N\Nc1ccccc1	?	0%	2.5µM*	34%	-1	-6%

From PubChem BioAssay
